NPR1 antag: human Npr1 receptor antagonism; 76,000 tested, 1.6% active; P16066; HEK293 hNpr1 GloSensor cGMP, ANP-stimulated luminescence; Potency, µM (series often up to 46.3 µM), most hits filed as inhibitors; calls by dose curve; note: nearly all actives have a fitted effect of over 60% in size
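HEK293 cells stably expressing human Npr1 and cGMP GloSensor pGS-40F, loaded 2 h with 2% GloSensor reagent, given compound 30 min at room temperature. Luminescence read before and 20 min after 0.1 nM hNppA.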
GPT2 inh: inhibitors of human GPT2 alanine aminotransferase | Recombinant GPT2, coupled pyruvate oxidase/HRP Amplex Red fluorescence | AID 1671188 | Potency, µM (titrated, usually from 57.7 µM), actives largely listed as inhibitors | 100,000 tested, 0.25% active | Q8TD30; note: nearly all actives have a fitted effect of over 60% in size
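Fluorescence read-out: pyruvate from GPT2 turnover coupled to pyruvate oxidase, HRP and Amplex Red (0.2mM ThPP, 0.2U/mL PO and HRP, 50uM Amplex final). Substrates 250uM a-KG, 2mM L-alanine; enzyme 10ng/uL; 30 min RT.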
HEK cytotox: HEK 293 cell cytotoxicity | HEK 293 viability, ATP luminescence (CellTiter-Glo), 48-72 h | Potency, µM (top dose mostly 115 µM), most hits filed as inhibitors | 94,000 tested, 6.6% active; note: nearly all actives have a fitted effect of over 60% in size
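Pintool-delivered compounds were incubated with HEK 293 cells (250 cells/well) at 37 degree Celsius for 48 or 72 hr. ATP-dependent luminescence (CellTiter-Glo) then reported remaining viable cells.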
Luciferase inh: blocks purified firefly luciferase enzyme activity. AID 1347043. P08659. Potency, µM (series often up to 115 µM), usual class: inhibitors. 76,000 tested, 2.5% active. purified P. pyralis luciferase, luminescence, biochemical; note: nearly all actives have a fitted effect of over 65% in size
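FLuc 10nM, D-luciferin 10uM, ATP 10uM, Mg acetate 10mM, Tris acetate pH 7.5, Tween/BSA; cpd qHTS; enzyme added last; CCD luminescence.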
3T3 cytotox: cytotoxic compounds in NIH 3T3 cells | NIH 3T3 viability, CellTiter-Glo ATP luminescence, 48-72 h | Potency, µM (titrated, usually from 96.7 µM), most hits filed as inhibitors | 94,000 tested, 4.3% active; note: nearly all actives have a fitted effect of over 55% in size
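Mouse fibroblast NIH 3T3 cells, 400 per well, received compound via pintool and were incubated for 48 or 72 hr prior to CellTiter-Glo ATP luminescence measurement.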
NPR1 antag cnf: confirmation of human Npr1 natriuretic peptide receptor antagonists; shares compounds with NPR1 antag; HEK293 hNpr1 cGMP GloSensor luminescence, ANP-stimulated; Potency, µM (titrated, usually from 57.6 µM), actives largely listed as inhibitors; 1,400 tested, 76% active; calls by dose curve; note: nearly all actives have a fitted effect of over 70% in size
NPR2 antag: antagonizes human Npr2, subtype selectivity check. shares compounds with NPR1 antag. HEK293 hNpr2 GloSensor cGMP luminescence, CNP-stimulated. Potency, µM (titrated, usually from 57.6 µM), usual class: inhibitors. 1,400 tested, 67% active. AID 1347046; calls by dose curve; note: nearly all actives have a fitted effect of over 70% in size
Target sequence (P20594 whole entry, looked up): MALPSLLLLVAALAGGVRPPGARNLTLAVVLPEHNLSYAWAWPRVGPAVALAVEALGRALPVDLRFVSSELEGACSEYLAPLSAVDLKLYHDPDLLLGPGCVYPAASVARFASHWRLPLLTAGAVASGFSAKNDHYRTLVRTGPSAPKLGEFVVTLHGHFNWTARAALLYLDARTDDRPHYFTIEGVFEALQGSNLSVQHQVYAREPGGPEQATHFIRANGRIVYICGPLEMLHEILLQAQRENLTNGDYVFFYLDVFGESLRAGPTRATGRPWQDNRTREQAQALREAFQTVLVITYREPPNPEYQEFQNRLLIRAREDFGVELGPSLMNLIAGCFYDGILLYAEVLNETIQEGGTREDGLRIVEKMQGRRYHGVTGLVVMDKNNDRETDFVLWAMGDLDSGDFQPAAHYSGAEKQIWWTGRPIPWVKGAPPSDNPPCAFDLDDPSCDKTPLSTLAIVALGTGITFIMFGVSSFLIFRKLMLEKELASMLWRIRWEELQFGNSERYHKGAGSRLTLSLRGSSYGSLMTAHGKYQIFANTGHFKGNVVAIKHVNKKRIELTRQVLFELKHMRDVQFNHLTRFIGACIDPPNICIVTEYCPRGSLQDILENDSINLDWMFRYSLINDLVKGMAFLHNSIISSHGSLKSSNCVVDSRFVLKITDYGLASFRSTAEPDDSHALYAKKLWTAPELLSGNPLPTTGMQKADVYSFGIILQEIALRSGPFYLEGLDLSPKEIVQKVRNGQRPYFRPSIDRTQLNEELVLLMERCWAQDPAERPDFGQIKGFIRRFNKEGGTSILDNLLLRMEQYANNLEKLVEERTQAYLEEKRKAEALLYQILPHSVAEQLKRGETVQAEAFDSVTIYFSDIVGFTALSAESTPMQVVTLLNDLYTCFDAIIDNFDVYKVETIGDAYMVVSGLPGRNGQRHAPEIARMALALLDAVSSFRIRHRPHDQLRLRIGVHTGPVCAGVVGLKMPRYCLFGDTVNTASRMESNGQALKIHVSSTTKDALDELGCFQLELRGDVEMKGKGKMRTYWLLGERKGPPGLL
FLuc counter: inhibits firefly luciferase, false Npr1 antagonist flag; shares compounds with NPR1 antag; purified FLuc enzyme, luminescence, Km substrate; Potency, µM (doses to about 57.6 µM), hits mostly inhibitors; 1,400 tested, 0.7% active
GloSensor ctrl: reduces cGMP signal in GloSensor control cells. shares compounds with NPR1 antag. Potency, µM (highest dose often 57.6 µM), hits mostly inhibitors. 1,400 tested, 69% active. HEK293 GloSensor cGMP, SNP-stimulated, luminescence. AID 1347051; calls by dose curve; note: nearly all actives have a fitted effect of over 70% in size
Each line names hits and unclear results; the compound was inactive in the other large screens (follow-up assays come after a bar, where shown); ! = not active in a repeat. Only some compounds are listed: those with a hit (about 10% of all), similar ones and a draw of the others. Unless noted, calls come from the whole dose curve; as a rule, active = well fitted curve in the direction sought with a large enough effect; inconclusive = small, poorly fitted or top-dose-only effect, or another doubt; inactive = no such curve, though single readings can be large; an effect the other way counts as inactive or inconclusive.

Cc1cc(C)n(CC(=O)N[C@@H]2CN(Cc3ccccc3)C[C@H]2CN(C)C)c(=O)n1	NPR1 antag 11.2µM | NPR1 antag cnf inactive | NPR2 antag inactive | FLuc counter inactive | GloSensor ctrl inactive
O=C(Cc1ccc(F)cc1)N1CCN(c2cc(-c3ccc(Cl)cc3)[nH]n2)CC1	NPR1 antag inconclusive, HEK cytotox 40µM, 3T3 cytotox inconclusive | NPR1 antag cnf inconclusive | NPR2 antag inconclusive | FLuc counter inactive | GloSensor ctrl inconclusive
COCC(=O)NC1CCCN(Cc2ccc(-c3cccc(OC)c3)cc2)C1 (stereo unspecified)	HEK cytotox inconclusive, 3T3 cytotox inconclusive (no result: NPR1 antag, Luciferase inh)
COc1ccc(-c2cc(C(=O)N3CCOCC3)c3c(C)nn(-c4ccccc4)c3n2)cc1	HEK cytotox inconclusive, 3T3 cytotox inconclusive (no result: NPR1 antag, Luciferase inh)
Cc1cc(F)ccc1NC(=O)c1cc2n(n1)CC(c1ccc(Br)cc1)OC2 (stereo unspecified)	NPR1 antag inconclusive, HEK cytotox 79.4µM | NPR1 antag cnf inconclusive | NPR2 antag inconclusive | FLuc counter inactive | GloSensor ctrl inconclusive
Cc1nsc(NC(=O)NC23CC4CC(C2)CC(C(C)C)(C4)C3)n1	NPR1 antag 13µM, HEK cytotox 32µM, 3T3 cytotox inconclusive | NPR1 antag cnf 31µM | NPR2 antag 27µM | FLuc counter inactive | GloSensor ctrl inconclusive
CCOc1ccccc1NC(=O)N1CCC2(CC1)CC2c1noc(C)n1 (stereo unspecified)	GPT2 inh inconclusive (no result: NPR1 antag, Luciferase inh)
Cc1cnc(CCNS(=O)(=O)c2ccc(C#N)cc2)n1C1CCC1	none
Cc1ncsc1CN1CCCCC1c1nc(CCOc2ccc(F)cc2)no1 (stereo unspecified)	NPR1 antag 10µM, HEK cytotox 16µM, 3T3 cytotox inconclusive | NPR1 antag cnf 22µM | NPR2 antag 19µM | FLuc counter inactive | GloSensor ctrl 19µM
CC(C)c1ccc(CC(=O)N2CCCc3ncc(C(=O)Nc4cccc(Cl)c4)cc32)cc1	NPR1 antag 11.2µM, HEK cytotox 25.1µM, 3T3 cytotox inconclusive | NPR1 antag cnf 15.3µM | NPR2 antag 17.2µM | FLuc counter inactive | GloSensor ctrl 21.7µM
CC(=O)N1CCC(c2nnc3n2C(C(=O)NCc2ccccc2F)CC3)CC1 (stereo unspecified)	none (no result: NPR1 antag, Luciferase inh)
COc1cc(NC(=O)c2cc3n(n2)CC(c2ccc(Br)cc2)OC3)cc(OC)c1OC (stereo unspecified)	NPR1 antag inconclusive, HEK cytotox inconclusive, 3T3 cytotox inconclusive | NPR1 antag cnf inconclusive | NPR2 antag inactive | FLuc counter inactive | GloSensor ctrl inactive
COc1ccc2nc(-c3cc(OC)c(OC)c(OC)c3)cc(C(=O)NCC(=O)Nc3ccc(C(C)=O)cc3)c2c1	none (no result: NPR1 antag, HEK cytotox, Luciferase inh, 3T3 cytotox)
COCCN1Cc2nc(Nc3ccc(C(F)(F)F)cc3)ccc2OCC1=O	HEK cytotox inconclusive, 3T3 cytotox inconclusive
CCCN1C(=O)Cc2cc(C(=O)NC(C)c3ccc(OCC)cc3)ccc21 (stereo unspecified)	NPR1 antag inconclusive, GPT2 inh inconclusive, HEK cytotox inconclusive, 3T3 cytotox inconclusive | NPR1 antag cnf inconclusive | NPR2 antag inconclusive | FLuc counter inactive | GloSensor ctrl inconclusive
COc1cccc(CNC(=O)C2CCN(c3nccc(Nc4ccccc4F)n3)CC2)c1	HEK cytotox inconclusive, 3T3 cytotox inconclusive (no result: NPR1 antag, Luciferase inh)
CN(C)c1ccc(CN2CCCC3(C2)C(=NC2CCCCC2)NC(=O)N3c2cccnc2)cc1 (stereo unspecified)	HEK cytotox inconclusive (no result: NPR1 antag, Luciferase inh)
Cc1nc(CN(C)C(=O)c2cc(Cn3c(C)nc4ccccc43)on2)cs1	NPR1 antag 10µM, HEK cytotox inconclusive, 3T3 cytotox inconclusive | NPR1 antag cnf 19µM | NPR2 antag 17µM | FLuc counter inactive | GloSensor ctrl 14µM
Cc1ccsc1CN1CCCCCCN(C)C(=O)[C@@H]2CCC[C@@H]21	HEK cytotox inconclusive, 3T3 cytotox inconclusive
CC(=O)c1cccc(NC(=O)O[C@@H]2CO[C@H]3[C@@H]2OC[C@@H]3NC(=S)Nc2cccc3ccccc23)c1	NPR1 antag 8.91µM, GPT2 inh inconclusive, HEK cytotox inconclusive, 3T3 cytotox inconclusive | NPR1 antag cnf 12.2µM | NPR2 antag 17.2µM | FLuc counter inactive | GloSensor ctrl 13.7µM
CCOC(=O)CN1C(=O)CN(C(=O)COC(C)=O)CCC(OC)c2ccccc21 (stereo unspecified)	3T3 cytotox inconclusive (no result: NPR1 antag, GPT2 inh, Luciferase inh)
COCc1nc(-c2ccc(OC3CN(S(=O)(=O)c4ccccc4C)C3)cc2)no1	NPR1 antag 11.2µM, HEK cytotox 14.1µM, 3T3 cytotox inconclusive | NPR1 antag cnf 12.2µM | NPR2 antag 19.3µM | FLuc counter inactive | GloSensor ctrl 15.3µM
O=C(Nc1cccc(F)c1)N1CCC(CCNC(=O)C2(c3ccccc3)CC2)CC1	HEK cytotox inconclusive, 3T3 cytotox inconclusive
O=c1[nH]c(C2CCN(Cc3ccc(-c4cccnc4)cc3)CC2)nc2ccc(F)cc12	NPR1 antag inconclusive, HEK cytotox inconclusive, 3T3 cytotox 5.62µM! | NPR1 antag cnf 19.3µM | NPR2 antag 19.3µM | FLuc counter inactive | GloSensor ctrl 17.2µM
CNC(=O)CCn1ncc2cc(OCc3ccccc3-c3cccc(O)c3)ccc21	NPR1 antag 11.2µM, HEK cytotox 79.4µM, Luciferase inh inconclusive, 3T3 cytotox inconclusive | NPR1 antag cnf 19.8µM | NPR2 antag 17.7µM | FLuc counter inconclusive | GloSensor ctrl 12.5µM
COc1ccccc1NC(=O)Cn1c(=O)n(-c2ccccc2)c(=O)c2c1cc(C)n2C	none
COc1ccc(C2Cn3nnc(C(=O)N4CCN(C(=O)Cc5ccc(F)cc5)CC4)c3CO2)cc1 (stereo unspecified)	NPR1 antag 8.91µM, HEK cytotox inconclusive | NPR1 antag cnf 13.7µM | NPR2 antag 15.3µM | FLuc counter inactive | GloSensor ctrl 13.7µM
O[C@@H]1CO[C@H]2[C@@H]1OC[C@@H]2n1cc(-c2ccccc2)nn1	HEK cytotox inconclusive
CC(C)NC(=O)C1CCN(Cc2ccccc2-c2ccccc2F)CC1	none (no result: NPR1 antag, Luciferase inh)
CCOc1ccccc1C1NC(=O)N(CC(=O)Nc2cccc(C(F)(F)F)c2)C2=C1C(=O)OC2 (stereo unspecified)	NPR1 antag inconclusive, HEK cytotox inconclusive, 3T3 cytotox 44.7µM | NPR1 antag cnf inconclusive | NPR2 antag inactive | FLuc counter inactive | GloSensor ctrl inconclusive
